These results are taken from PubChem BioAssay AID1347150 (National Center for Advancing Translational Sciences (NCATS), 2019).

Inconclusive results are not listed. Unmarked numbers belong to inactive results. Activity calls are given as the source filed them. The call rests on the fitted dose curve; in most records, active means well fitted curve in the direction sought with a large enough effect; inconclusive means small, poorly fitted or top-dose-only effect, or another doubt; inactive means no such curve, though single readings can be large or run the other way. Numbered stars: 1 amine (or outer) side, 2 acyl side, 3 side chain; on linkers, the order of the positions; unused ones are H or OH. Bridge positions count the residues as written; N and C are the ends. Square brackets hold non-standard residues; d marks the D form. Peptide text beside a SMILES is read from it. I, II: the chains in the order shown. ξ: configuration not given here. Actinocin(9to1) = Cc1c2oc3c(C)ccc(C(=O)[*:1])c3nc-2c(C(=O)[*:2])c(N)c1=O; aThr = C[C@H](O)[C@H](N)C(=O)O; NMeV = CN[C@H](C(=O)O)C(C)C; ξNMeV = CNC(C(=O)O)C(C)C; ξV = CC(C)C(N)C(=O)O; Sar = CNCC(=O)O

For this test, the system named is Zika virus NS2B-NS3 protease (linked). Kind of test: Optimization screen NINDS AMC qHTS for Zika virus inhibitors: Linked NS2B-NS3 protease assay. To be noted: recombinant linked NS2B-NS3 protease, AMC fluorogenic substrate; series mostly up to 52.5 µM; activity change, negative = inhibition: at the top concentration. The source says:
Avindra Nath, Ph.D., National Institute of Neurological Disorders and Stroke (NINDS), Bethesda, MD
Radhakrishnan Padmanabhan, Ph.D., Georgetown University (GU), Washington D.C.
Zika Virus causes congenital defects, including microcephaly and is associated with Guillain-Barre syndrome, eningoencephalitis and myelitis in infected adult. […] Using a target-based approach, we hope to establish a screening paradigm to uncover novel, cell-active NS2B-NS3 protease (Zika Virus) specific inhibitors from NCATS' collection of small molecules using qHTS.
Four assay panel was created to identify potential Zika Virus inhibitors. Namely, (1) GU unlinked NS2B-NS3 AMC tagged protease qHTS, (2) GU unlinked NS2B-NS3 Rhodamine tagged protease qHTS, (3) NINDS linked NS2B-NS3 AMC tagged protease qHTS, (4) NINDS linked NS2B-NS3 Rhodamine tagged protease qHTS. Active compounds were re-acquired and re-screened to confirm inhibition. Inhibitors were further screened against various confirmatory and counterscreens in dose response format.
Early Translation Branch (ETB)
National Center for Advancing Translational Sciences (NCATS), Rockville, MD
National Institute of Health (NIH), Bethesda, Maryland
For the linked assay, Nath lab (NINDS) provided the purified linked NS2B-NS3 protease which is consists of hydrophilic domain of NS2B linked to the NS3 protease domain by a flexible (-GGGGSGGGG-) linker. Control compound aprotinin is obtained from Thermo Scientific (#78432; Waltham, Massachusetts). NS2B-NS3 AMC substrate (Bz-Nle-Lys-Arg-Arg-AMC; Nle-KRR-AMC) purchased from Bachem (#I-1995; Torrance, CA). Ac-VKTGKR-AMC purchased from Genscript or Bachem, Ac-FAAGKR-AMC purchased from Genscript, Ac-GLVKRR-AMC purchased from Genscript, Ac-LKKR-AMC purchased from Genscript.
NINDS AMC linked NS2B-NS3 protease qHTS protocol:
Briefly, 3 microL of Zika virus linked NS2B-NS3 protease (1 nM for linked final concentration), in assay buffer (10 mM Tris-HCl pH 8.0 with 0.01% Tween 20) was dispensed into a 1,536-well solid-bottom black plate (Greiner Bio One, Monroe, NC). Twenty-three nL of compounds (final concentration range 7.28 nM to 114 microM) or control Aprotinin (final concentration range 3.47 nM to 114 microM) were transferred via Wako Pin-tool (Wako Automation, Richmond, VA). Samples were incubated (room temperature, protected from light) for 15 minutes followed by a 1 microL AMC substrate addition of (final concentration of 10 microM; Km = 18.3 µM). Plates were then read immediately on a ViewLux High-throughput CCD imager (PerkinElmer, Waltham, MA) equipped with standard UV fluorescence optics (340(30) nm excitation, 450(20) nm emission) then incubated (room temperature, protected from light) for 15 minutes (~20% conversion). The change in fluorescence intensity over the 15-minute reaction period was normalized against no-inhibitor and no-enzyme controls and the resulting percent inhibition data were fitted to a 4-parameter Hill equation. Aprotinin was used as the intraplate control.
In general terms: qHTS replaces the single test concentration by a dilution series.
In the case of `O=C1c2cccc3c2[C@@H](CCC3)CN1[C@@H]1CN2CCC1CC2`, the “activity change, negative = inhibition” value was -3.68%. Still for that read-out and setting: then `CCC(CC)(NC(=O)C(C)C)C(=O)N[C@@H](CCCN=C(N)N)C(=O)NC1(C(=O)NC(c2ccc(F)cc2)c2ccc(F)cc2)CCCC1`, with 14.4%.

As for `Cc1nc(Nc2ncc(C(=O)Nc3c(C)cccc3Cl)s2)cc(N2CCN(CCO)CC2)n1`, the Potency was 355 µM (active). For `Cc1ccccc1CNc1ncnc2c1ncn2C1OC(CO)C(O)C1O` (stereo not given), the “activity change, negative = inhibition” value is -8.32%. The same measure, in the same setting: then `NC(=O)C(=O)O`, with 11.6%; and `CC(C)N=c1cc2n(-c3ccc(Cl)cc3)c3ccccc3nc-2cc1Nc1ccc(Cl)cc1`, with -7.44%; and `CC[C@@H](C)[C@H]1O[C@]2(CC[C@H]1C)C[C@@H]1C[C@@H](CC=C(C)[C@@H](O[C@H]3C[C@H](OC)[C@@H](O[C@H]4C[C@H](OC)[C@@H](O)[C@H](C)O4)[C@H](C)O3)[C@@H](C)C=CC=C3CO[C@@H]4[C@H](O)C(C)=C[C@@H](C(=O)O1)[C@]34O)O2`, with 1.01%. Same read-out and setting: then `OC(c1cc(C(F)(F)F)nc2c(C(F)(F)F)cccc12)C1CCCCN1` (stereo not given), with 9.63%.

In the case of `Cc1c2oc3c(C)ccc(C(=O)N[C@@H]4C(=O)N[C@H](C(C)C)C(=O)N5CCC[C@H]5C(=O)N(C)CC(=O)N(C)[C@@H](C(C)C)C(=O)O[C@@H]4C)c3nc-2c(C(=O)N[C@@H]2C(=O)N[C@H](C(C)C)C(=O)N3CCC[C@H]3C(=O)N(C)CC(=O)N(C)[C@@H](C(C)C)C(=O)O[C@@H]2C)c(N)c1=O` (I: T[dV]P[Sar][NMeV] / II: T[dV]P[Sar][NMeV]; ester I:1-I:C, II:1-II:C; linker I:N-II:N via Actinocin(9to1)), the Potency result is “inactive”. On to `C[C@H]1O[C@@H](O[C@H]2CC[C@@]3(C)[C@H](CC[C@@H]4[C@@H]3C[C@@H](O)[C@]3(C)[C@@H](C5=CC(=O)OC5)CC[C@]43O)C2)C[C@H](O)[C@@H]1O[C@H]1C[C@H](O)[C@H](O[C@H]2C[C@H](O)[C@H](O[C@@H]3O[C@H](CO)[C@@H](O)[C@H](O)[C@H]3O)[C@@H](C)O2)[C@@H](C)O1`, for which the “activity change, negative = inhibition” value was -19.2%. Take `CC[C@H](C)[C@H]1O[C@]2(CC[C@@H]1C)C[C@@H]1C[C@@H](C/C=C(\C)[C@@H](O[C@H]3C[C@H](OC)[C@@H](O[C@H]4C[C@H](OC)[C@@H](O)[C@H](C)O4)[C@H](C)O3)[C@@H](C)/C=C/C=C3\CO[C@@H]4[C@H](O)C(C)=C[C@@H](C(=O)O1)[C@]34O)O2`: the Potency entry was “inactive”. Turning to `Nc1ncnc2c1ncn2[C@@H]1O[C@H](C[C@@H](N)CC[C@H](N)C(=O)O)[C@@H](O)[C@H]1O`, the “activity change, negative = inhibition” value is -6.57%. On to `Nc1nc(=S)c2[nH]cnc2[nH]1`, for which the Potency result is “inactive”. With `S=c1nc[nH]c2nc[nH]c12`, the Potency entry is “inactive”. Regarding `C[C@H]1O[C@@H](O[C@H]2[C@@H](O)C[C@H](O[C@H]3[C@@H](O)C[C@H](O[C@H]4CC[C@]5(C)C6C[C@@H](O)[C@]7(C)[C@@H](C8=CC(=O)OC8)CC[C@]7(O)C6CC[C@@H]5C4)O[C@@H]3C)O[C@@H]2C)C[C@H](O)[C@@H]1O` (stereo not given in full), the “activity change, negative = inhibition” value was 0.817%.

Regarding `Cn1cnc([N+](=O)[O-])c1Sc1ncnc2nc[nH]c12`, the Potency entry was “inactive”.

In the case of `CO[C@H]1C[C@H](O[C@@H]2/C(C)=C/C[C@@H]3C[C@@H](C[C@]4(CC[C@H](C)[C@@H](C5CCCCC5)O4)O3)OC(=O)[C@@H]3C=C(C)/C(=N/O)[C@H]4OC/C(=C\C=C\[C@@H]2C)[C@]43O)O[C@@H](C)[C@@H]1O`, the “activity change, negative = inhibition” value was -35.6%.

For the compound `C[C@H](NC(=O)C(=O)Nc1ccccc1C(C)(C)C)C(=O)N[C@@H](CC(=O)O)C(=O)COc1c(F)c(F)cc(F)c1F`, the “activity change, negative = inhibition” value is 3.42%. The same measure, in the same setting: the result for `C[C@H]1O[C@@H](O[C@H]2[C@@H](O)C[C@H](O[C@H]3[C@@H](O)C[C@H](O[C@H]4CC[C@@]5(C)[C@H](CC[C@@H]6[C@@H]5C[C@@H](O)[C@]5(C)[C@@H](C7=CC(=O)OC7)CC[C@]65O)C4)O[C@@H]3C)O[C@@H]2C)C[C@H](O)[C@@H]1O` reads 6.73% [at 114 µM]. Regarding `COc1c(C)c2c(c(O)c1C/C=C(\C)CCC(=O)O)C(=O)OC2`, the “activity change, negative = inhibition” value is -3.86%.

As for `O=c1cc(-c2ccccc2)oc2cc(O)c(O)c(O)c12`, the “activity change, negative = inhibition” value was -18.3%. Same read-out and setting: the result for `CC1O[C@@H](O[C@@H]2C(O)C[C@H](O[C@@H]3C(O)C[C@@H](OC4CC[C@@]5(C)C6CC(O)[C@@]7(C)C(C8=CC(=O)OC8)CC[C@@]7(O)C6CC[C@@H]5C4)OC3C)OC2C)CC(O)[C@H]1O` (stereo not given in full) reads 4.73%; that for `CCOc1ccc(C2C(=O)N(C3CCCCC3)CC(=O)N2Cc2ccc(F)cc2)cc1OC` (stereo not given), 4.99%.

With `O=C1c2c(O)ccc([N+](=O)[O-])c2C(=O)c2c([N+](=O)[O-])ccc(O)c21`, the Potency is 44.1 µM (active). In the case of `Cc1c2oc3c(C)ccc(C(=O)N[C@@H]4C(=O)NC(C(C)C)C(=O)N5CCC[C@H]5C(=O)N(C)CC(=O)N(C)C(C(C)C)C(=O)O[C@@H]4C)c3nc-2c(C(=O)N[C@@H]2C(=O)NC(C(C)C)C(=O)N3CCC[C@H]3C(=O)N(C)CC(=O)N(C)C(C(C)C)C(=O)O[C@@H]2C)c(N)c1=O` (stereo not given in full) (I: T[ξV]P[Sar][ξNMeV] / II: T[ξV]P[Sar][ξNMeV]; ester I:1-I:C, II:1-II:C; linker I:N-II:N via Actinocin(9to1)), the “activity change, negative = inhibition” value was -2.5%. With `CN1CCN(C(=O)CCN2C(=O)/C(=C\c3ccccc3F)SC2=S)CC1`, the “activity change, negative = inhibition” value was 9.29% [at 114 µM]. Same read-out and setting: the result for `CO[C@H]1C[C@@H](O[C@@H]2/C(C)=C/C[C@@H]3C[C@@H](C[C@]4(CC[C@H](C)[C@@H](C5CCCCC5)O4)O3)OC(=O)[C@@H]3C=C(C)/C(=N/O)[C@H]4OC/C(=C\C=C\[C@@H]2C)[C@]43O)O[C@@H](C)[C@H]1O` reads -44.5%; that for `CC1OC(OC2C(O)CC(OC3C(O)CC(OC4CCC5(C)C(CCC6C5CC(O)C5(C)C(C7=CC(=O)OC7)CCC65O)C4)OC3C)OC2C)CC(O)C1O` (stereo not given), 4.68% [at 114 µM].

For the compound `CCOc1ccc(C2C(=O)N(C3CCCCCC3)CC(=O)N2CCc2ccc(Cl)cc2)cc1OC` (stereo not given), the “activity change, negative = inhibition” value was 2.88%. On to `CCc1nc(N)nc(N)c1-c1ccc(Cl)cc1`, for which the Potency entry is “inactive”. The same measure, in the same setting: the result for `CCCCC(CC)CN=C(N)NC(N)=NCCCCCCN=C(N)NC(N)=NCC(CC)CCCC` (stereo not given) reads 19.2 µM (active); that for `CC(C)(C)CC(C)(C)c1ccc(OCCOCC[N+](C)(C)Cc2ccccc2)cc1`, “inactive”. As to `Nc1ncnc2c1ncn2[C@@H]1O[C@H](CSCC[C@H](N)C(=O)O)[C@@H](O)[C@H]1O`, the “activity change, negative = inhibition” value is -22.3%.

In the case of `CC(=O)Nc1ccc([C@H](C)C(=O)Nc2ncc(C(C)C)s2)cc1`, the “activity change, negative = inhibition” value is 7.38%. On the same count and under the same terms, then `N[C@H](C(=O)O)c1ccc(O)cc1`, with -13.9%. On the same count and under the same terms, the result for `O[C@@H](c1cc(C(F)(F)F)nc2c(C(F)(F)F)cccc12)[C@H]1CCCCN1` reads 11.7%; that for `Cc1c2oc3c(C)ccc(C(=O)N[C@@H]4C(=O)N[C@@H](C(C)C)C(=O)N5CCC[C@@H]5C(=O)N(C)CC(=O)N(C)[C@@H](C(C)C)C(=O)O[C@H]4C)c3nc-2c(C(=O)N[C@@H]2C(=O)N[C@@H](C(C)C)C(=O)N3CCC[C@@H]3C(=O)N(C)CC(=O)N(C)[C@@H](C(C)C)C(=O)O[C@H]2C)c(N)c1=O` (I: [aThr]V[dP][Sar][NMeV] / II: [aThr]V[dP][Sar][NMeV]; ester I:1-I:C, II:1-II:C; linker I:N-II:N via Actinocin(9to1)), -35.3%. Turning to `CC(C)C[C@@H](NC(=O)[C@H](Cc1ccccc1)NC(=O)c1cnccn1)B(O)O`, the “activity change, negative = inhibition” value was -1.73% [at 114 µM].

As to `CC=CCC(C)C(O)C1C(=O)NC(CC)C(=O)N(C)CC(=O)N(C)C(CC(C)C)C(=O)NC(C(C)C)C(=O)N(C)C(CC(C)C)C(=O)NC(C)C(=O)NC(C)C(=O)N(C)C(CC(C)C)C(=O)N(C)C(CC(C)C)C(=O)N(C)C(C(C)C)C(=O)N1C` (stereo not given), the “activity change, negative = inhibition” value was 7.12%. Same read-out and setting: then `CC[C@@H]1O[C@]2(C=C[C@@H]1C)C[C@H]1C[C@H](CC=C(C)[C@@H](O[C@@H]3C[C@H](OC)[C@H](O[C@@H]4C[C@H](OC)[C@H](O)[C@H](C)O4)[C@H](C)O3)[C@@H](C)C=CC=C3CO[C@@H]4[C@@H](O)C(C)=C[C@@H](C(=O)O1)[C@]34O)O2`, with -2.55% [at 24 µM].
